The values below come from paper PMC7862700, “An all-to-all approach to the identification of sequence-specific readers for epigenetic DNA modifications on cytosine”.

Assay in all cases: DAPPL (digital affinity profiling via proximity ligation, sequencing); 10 mM Tris-HCl pH 7.5, 50 mM NaCl, 1 mM DTT, 4% glycerol, room temperature, 30 min; GST-TFs on glutathione beads, 16-mer random dsDNA library, 0.1% formaldehyde crosslink after washing; high values mean tight binding
In one assay the target is T1, GABPA (Homo sapiens, UniProt Q06546 1-454).
T1 sequence: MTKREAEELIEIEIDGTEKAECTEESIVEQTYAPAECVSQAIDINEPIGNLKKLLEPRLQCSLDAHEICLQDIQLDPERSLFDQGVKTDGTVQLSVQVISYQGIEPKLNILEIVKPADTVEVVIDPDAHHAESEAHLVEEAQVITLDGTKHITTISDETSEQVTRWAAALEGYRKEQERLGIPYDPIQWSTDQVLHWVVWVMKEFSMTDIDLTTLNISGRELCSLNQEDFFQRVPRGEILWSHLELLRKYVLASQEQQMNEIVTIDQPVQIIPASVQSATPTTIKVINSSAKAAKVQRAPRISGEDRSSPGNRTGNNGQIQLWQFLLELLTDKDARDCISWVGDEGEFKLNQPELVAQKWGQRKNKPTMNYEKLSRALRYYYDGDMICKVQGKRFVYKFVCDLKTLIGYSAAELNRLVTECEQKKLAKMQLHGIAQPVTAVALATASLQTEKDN
Particulars: protein: recombinant; tags: N-terminal GST; dsDNA, one strand shown. An outline of the steps:
(§1)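 Human transcription factors carrying a GST fusion were produced in yeast, bound to glutathione beads, tagged with DNA barcodes and pooled together with a tag-only sample. Each pool was held with 200 nmole of a random double-stranded 16-mer DNA library in Tris/NaCl/DTT/glycerol buffer for 30 min at room temperature, then washed, crosslinked in 0.1% formaldehyde, proximity-ligated with BsaI/T4 ligase (1 h, 37 °C), PCR-amplified and sequenced on an Illumina NextSeq500. Binding signal is the read frequency of each hexamer for a given factor divided by its frequency in the tag-only sample.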

In the next assay the target is T2, ERG (Homo sapiens, UniProt P11308 1-479).
T2 sequence: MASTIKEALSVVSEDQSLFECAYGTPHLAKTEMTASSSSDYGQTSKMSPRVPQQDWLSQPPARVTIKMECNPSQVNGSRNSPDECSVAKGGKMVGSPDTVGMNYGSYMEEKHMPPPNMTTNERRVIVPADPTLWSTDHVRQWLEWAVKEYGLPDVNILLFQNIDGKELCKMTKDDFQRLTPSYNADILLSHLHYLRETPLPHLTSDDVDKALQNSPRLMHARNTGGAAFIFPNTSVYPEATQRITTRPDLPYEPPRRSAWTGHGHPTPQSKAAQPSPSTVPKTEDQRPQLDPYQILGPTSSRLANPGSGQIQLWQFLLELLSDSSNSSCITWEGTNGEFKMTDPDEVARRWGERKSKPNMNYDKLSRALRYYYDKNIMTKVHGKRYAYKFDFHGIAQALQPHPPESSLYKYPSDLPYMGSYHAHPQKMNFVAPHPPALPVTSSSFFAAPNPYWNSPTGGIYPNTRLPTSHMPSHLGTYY
The conditions noted are these: protein: recombinant; tags: N-terminal GST; dsDNA, one strand shown. The procedure, abridged: as §1

A further assay deals with SPI1 (Homo sapiens, UniProt P17947 1-270). Particulars: protein: recombinant; tags: N-terminal GST; dsDNA, one strand shown. The procedure, abridged: as §1
The target of a further assay is SPIB (Homo sapiens, UniProt Q01892 1-262). Particulars: protein: recombinant; tags: N-terminal GST; dsDNA, one strand shown. An outline of the steps: as §1
Sequence of SPIB (Q01892 whole entry): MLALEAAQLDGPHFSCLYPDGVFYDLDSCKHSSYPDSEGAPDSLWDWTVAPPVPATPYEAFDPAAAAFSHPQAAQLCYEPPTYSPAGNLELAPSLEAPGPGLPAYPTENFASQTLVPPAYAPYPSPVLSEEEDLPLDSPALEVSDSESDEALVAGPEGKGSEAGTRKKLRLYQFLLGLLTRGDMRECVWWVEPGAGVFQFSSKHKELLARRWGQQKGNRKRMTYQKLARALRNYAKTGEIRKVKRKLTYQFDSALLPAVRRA
The target of another assay is T3, ELK3 (Homo sapiens, UniProt P41970 1-407).
T3 sequence: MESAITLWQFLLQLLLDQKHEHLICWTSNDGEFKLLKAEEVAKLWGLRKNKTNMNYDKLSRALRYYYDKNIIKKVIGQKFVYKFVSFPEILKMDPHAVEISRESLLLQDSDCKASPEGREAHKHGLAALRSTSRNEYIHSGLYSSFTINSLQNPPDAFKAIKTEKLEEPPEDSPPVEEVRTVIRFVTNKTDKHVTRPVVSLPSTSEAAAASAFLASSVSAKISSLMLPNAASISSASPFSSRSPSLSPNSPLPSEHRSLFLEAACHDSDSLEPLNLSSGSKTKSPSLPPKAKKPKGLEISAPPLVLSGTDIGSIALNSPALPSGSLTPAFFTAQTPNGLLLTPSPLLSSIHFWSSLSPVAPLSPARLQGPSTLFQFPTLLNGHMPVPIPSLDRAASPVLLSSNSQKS
Particulars: protein: recombinant; tags: N-terminal GST; dsDNA, one strand shown. An outline of the steps:
as §1

In a further assay the target is HSF1 (Homo sapiens, UniProt Q00613 1-529). The conditions noted are these: protein: recombinant; tags: N-terminal GST; chain copies: 3; dsDNA, one strand shown. An outline of the steps: as §1
Sequence of HSF1 (Q00613 whole entry): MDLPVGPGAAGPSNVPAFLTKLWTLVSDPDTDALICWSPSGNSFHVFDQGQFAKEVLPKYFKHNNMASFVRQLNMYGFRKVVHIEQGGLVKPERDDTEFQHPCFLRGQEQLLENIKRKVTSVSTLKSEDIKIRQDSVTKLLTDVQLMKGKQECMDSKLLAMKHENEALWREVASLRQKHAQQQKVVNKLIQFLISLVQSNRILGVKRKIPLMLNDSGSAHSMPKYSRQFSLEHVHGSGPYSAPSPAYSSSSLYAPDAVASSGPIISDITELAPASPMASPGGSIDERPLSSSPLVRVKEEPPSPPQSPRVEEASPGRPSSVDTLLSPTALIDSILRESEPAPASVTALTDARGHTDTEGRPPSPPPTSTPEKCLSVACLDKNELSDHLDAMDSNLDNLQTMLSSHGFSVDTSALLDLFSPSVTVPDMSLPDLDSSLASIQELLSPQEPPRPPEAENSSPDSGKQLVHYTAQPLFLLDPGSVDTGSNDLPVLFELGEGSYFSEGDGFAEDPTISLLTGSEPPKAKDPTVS
The next assay has as its target T4, ELK4 (Homo sapiens, UniProt P28324-2 1-405).
T4 sequence: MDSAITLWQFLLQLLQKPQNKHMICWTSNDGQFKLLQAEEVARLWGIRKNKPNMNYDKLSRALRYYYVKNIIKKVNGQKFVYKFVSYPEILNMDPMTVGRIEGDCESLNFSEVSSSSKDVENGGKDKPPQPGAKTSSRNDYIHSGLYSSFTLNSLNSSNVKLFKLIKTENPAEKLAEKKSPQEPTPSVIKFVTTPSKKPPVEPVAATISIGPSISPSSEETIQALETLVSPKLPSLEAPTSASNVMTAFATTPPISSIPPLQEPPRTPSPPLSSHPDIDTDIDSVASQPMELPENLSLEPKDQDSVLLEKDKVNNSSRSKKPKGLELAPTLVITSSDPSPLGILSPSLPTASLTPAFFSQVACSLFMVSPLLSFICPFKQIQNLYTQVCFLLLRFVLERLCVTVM
The conditions noted are these: protein: recombinant; tags: N-terminal GST; dsDNA, one strand shown. The procedure, abridged:
as §1

The target in the next assay is T5, ETV2 (Homo sapiens, UniProt O00321 1-342).
T5 sequence: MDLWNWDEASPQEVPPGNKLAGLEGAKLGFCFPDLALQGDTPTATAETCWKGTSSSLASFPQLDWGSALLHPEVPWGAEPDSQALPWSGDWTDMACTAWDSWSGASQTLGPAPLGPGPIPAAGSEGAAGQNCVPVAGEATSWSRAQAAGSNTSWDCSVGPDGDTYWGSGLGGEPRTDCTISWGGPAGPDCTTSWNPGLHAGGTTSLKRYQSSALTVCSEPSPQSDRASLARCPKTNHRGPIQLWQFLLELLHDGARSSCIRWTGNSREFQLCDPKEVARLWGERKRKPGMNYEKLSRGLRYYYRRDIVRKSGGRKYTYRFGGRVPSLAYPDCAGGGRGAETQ
Particulars: protein: recombinant; tags: N-terminal GST; dsDNA, one strand shown. An outline of the steps: as §1

The next assay has as its target T6, ELF3 (Homo sapiens, UniProt P78545 1-371).
T6 sequence: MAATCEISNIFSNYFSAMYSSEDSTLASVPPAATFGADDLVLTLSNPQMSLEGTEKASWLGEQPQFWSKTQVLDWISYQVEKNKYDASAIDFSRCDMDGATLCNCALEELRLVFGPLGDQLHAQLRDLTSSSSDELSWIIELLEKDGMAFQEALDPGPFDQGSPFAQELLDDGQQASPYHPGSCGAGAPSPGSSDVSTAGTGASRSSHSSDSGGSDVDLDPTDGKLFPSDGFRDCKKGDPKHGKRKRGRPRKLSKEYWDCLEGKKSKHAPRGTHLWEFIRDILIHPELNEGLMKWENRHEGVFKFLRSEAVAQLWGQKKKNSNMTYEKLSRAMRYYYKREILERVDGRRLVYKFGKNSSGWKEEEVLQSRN
Particulars: protein: recombinant; tags: N-terminal GST; dsDNA, one strand shown. An outline of the steps:
as §1

For the next assay, the target named is CRX (Homo sapiens, UniProt O43186 1-299). The conditions noted are these: protein: recombinant; tags: N-terminal GST; dsDNA, one strand shown. An outline of the steps: as §1
Sequence of CRX (O43186 whole entry): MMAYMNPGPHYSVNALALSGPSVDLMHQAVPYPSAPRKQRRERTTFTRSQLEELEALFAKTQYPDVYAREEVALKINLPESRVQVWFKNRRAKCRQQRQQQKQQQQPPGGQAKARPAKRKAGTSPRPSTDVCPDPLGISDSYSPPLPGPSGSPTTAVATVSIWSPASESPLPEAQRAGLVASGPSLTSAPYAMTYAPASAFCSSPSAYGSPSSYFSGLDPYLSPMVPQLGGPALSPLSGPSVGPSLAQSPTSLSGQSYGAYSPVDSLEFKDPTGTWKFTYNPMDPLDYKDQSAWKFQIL
The target of another assay is T7, ETV3L (Homo sapiens, UniProt Q6ZN32 1-361).
T7 sequence: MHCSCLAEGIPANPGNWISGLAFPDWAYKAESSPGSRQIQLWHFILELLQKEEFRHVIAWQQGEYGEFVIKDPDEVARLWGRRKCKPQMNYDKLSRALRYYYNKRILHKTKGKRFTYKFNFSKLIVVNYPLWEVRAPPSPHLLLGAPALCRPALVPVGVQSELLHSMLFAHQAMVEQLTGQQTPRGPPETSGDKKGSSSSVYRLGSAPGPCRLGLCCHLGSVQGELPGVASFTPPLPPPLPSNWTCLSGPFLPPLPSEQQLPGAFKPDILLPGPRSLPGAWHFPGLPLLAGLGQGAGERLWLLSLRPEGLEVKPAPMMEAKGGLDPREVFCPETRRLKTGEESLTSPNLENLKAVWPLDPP
The conditions noted are these: protein: recombinant; tags: N-terminal GST; dsDNA, one strand shown. An outline of the steps: as §1

A further assay has as its target T8, ETS2 (Homo sapiens, UniProt P15036 1-469).
T8 sequence: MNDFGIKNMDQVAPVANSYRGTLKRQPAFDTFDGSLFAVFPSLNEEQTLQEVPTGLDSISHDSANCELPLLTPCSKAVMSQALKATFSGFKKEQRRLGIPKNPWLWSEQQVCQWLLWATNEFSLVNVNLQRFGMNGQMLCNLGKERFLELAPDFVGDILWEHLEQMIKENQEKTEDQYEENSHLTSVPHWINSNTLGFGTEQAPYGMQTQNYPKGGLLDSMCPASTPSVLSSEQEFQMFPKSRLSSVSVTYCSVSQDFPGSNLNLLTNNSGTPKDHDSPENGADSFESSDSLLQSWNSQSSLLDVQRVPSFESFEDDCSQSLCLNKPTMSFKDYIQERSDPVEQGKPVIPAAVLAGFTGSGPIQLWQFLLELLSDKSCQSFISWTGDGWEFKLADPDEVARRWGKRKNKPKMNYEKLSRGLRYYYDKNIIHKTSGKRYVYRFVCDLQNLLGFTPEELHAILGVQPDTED
Particulars: protein: recombinant; tags: N-terminal GST; dsDNA, one strand shown. The procedure, abridged: as §1

In the next assay the target is T9, ETV7 (Homo sapiens, UniProt Q9Y603 1-341).
T9 sequence: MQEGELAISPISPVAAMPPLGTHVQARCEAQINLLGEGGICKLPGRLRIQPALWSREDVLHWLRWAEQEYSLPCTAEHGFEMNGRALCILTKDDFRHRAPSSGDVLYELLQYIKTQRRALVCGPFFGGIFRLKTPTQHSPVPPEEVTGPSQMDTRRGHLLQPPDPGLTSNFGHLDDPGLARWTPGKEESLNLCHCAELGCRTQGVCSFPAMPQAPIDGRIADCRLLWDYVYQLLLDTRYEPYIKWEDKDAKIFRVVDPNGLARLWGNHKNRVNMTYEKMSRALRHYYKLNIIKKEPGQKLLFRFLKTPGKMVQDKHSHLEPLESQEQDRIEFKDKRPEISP
The conditions noted are these: protein: recombinant; tags: N-terminal GST; dsDNA, one strand shown. An outline of the steps: as §1

A further assay deals with T10, ELF5 (Homo sapiens, UniProt Q9UKW6-2 1-255).
T10 sequence: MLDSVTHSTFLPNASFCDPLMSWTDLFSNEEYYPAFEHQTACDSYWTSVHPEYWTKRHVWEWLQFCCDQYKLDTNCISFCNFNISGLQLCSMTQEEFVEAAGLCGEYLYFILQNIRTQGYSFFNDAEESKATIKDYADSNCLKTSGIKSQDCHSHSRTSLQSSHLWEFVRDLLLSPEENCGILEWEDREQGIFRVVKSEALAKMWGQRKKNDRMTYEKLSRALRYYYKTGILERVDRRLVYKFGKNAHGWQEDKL
Particulars: protein: recombinant; tags: N-terminal GST; dsDNA, one strand shown. An outline of the steps:
as §1

In the next assay the target is ELF4 (Homo sapiens, UniProt Q99607 1-663). The conditions noted are these: protein: recombinant; tags: N-terminal GST; dsDNA, one strand shown. An outline of the steps:
as §1

Another assay has as its target ETV6 (Homo sapiens, UniProt P41212 1-452). Particulars: protein: recombinant; tags: N-terminal GST; dsDNA, one strand shown. The procedure, abridged:
as §1

Sequence of ELF4 (Q99607 whole entry): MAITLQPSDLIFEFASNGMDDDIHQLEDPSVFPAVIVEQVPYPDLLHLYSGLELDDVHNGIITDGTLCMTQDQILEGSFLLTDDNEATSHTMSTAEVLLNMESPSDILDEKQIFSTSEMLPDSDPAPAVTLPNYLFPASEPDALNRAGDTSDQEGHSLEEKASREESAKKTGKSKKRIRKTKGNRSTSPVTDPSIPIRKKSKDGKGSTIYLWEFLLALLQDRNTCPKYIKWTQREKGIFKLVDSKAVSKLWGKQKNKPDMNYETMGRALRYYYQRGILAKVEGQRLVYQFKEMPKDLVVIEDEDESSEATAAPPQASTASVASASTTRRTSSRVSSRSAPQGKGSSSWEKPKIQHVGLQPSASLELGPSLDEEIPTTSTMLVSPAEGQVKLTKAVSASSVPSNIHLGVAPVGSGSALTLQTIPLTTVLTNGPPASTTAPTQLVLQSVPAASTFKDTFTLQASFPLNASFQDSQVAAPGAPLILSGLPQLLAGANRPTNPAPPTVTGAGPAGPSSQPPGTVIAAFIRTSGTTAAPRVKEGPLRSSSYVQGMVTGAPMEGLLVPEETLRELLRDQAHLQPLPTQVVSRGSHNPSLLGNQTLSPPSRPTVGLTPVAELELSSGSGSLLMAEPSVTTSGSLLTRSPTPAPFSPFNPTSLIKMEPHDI
Sequence of ETV6 (P41212 whole entry): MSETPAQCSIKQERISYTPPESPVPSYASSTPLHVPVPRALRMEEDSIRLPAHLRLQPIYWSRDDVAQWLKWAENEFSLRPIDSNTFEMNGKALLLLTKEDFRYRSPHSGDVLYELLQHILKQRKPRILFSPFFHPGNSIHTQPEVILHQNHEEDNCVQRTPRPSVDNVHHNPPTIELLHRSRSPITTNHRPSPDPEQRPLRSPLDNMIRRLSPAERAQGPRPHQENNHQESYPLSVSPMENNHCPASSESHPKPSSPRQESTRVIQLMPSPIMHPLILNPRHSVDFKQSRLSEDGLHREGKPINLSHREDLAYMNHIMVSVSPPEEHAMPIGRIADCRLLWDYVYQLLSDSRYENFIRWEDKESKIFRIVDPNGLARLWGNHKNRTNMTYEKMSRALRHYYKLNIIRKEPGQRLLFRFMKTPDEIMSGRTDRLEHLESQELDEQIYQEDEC

On to GCGATA, for which the binding signal with GABPA is 1 fold enrichment (6-mer frequency, TF over GST control); with ERG, 1 fold enrichment (6-mer frequency, TF over GST control); with SPI1, 1.03 fold enrichment (6-mer frequency, TF over GST control); in the assay with SPIB, 1.02 fold enrichment (6-mer frequency, TF over GST control); with ELK3 it was 1.1 fold enrichment (6-mer frequency, TF over GST control); in the assay with HSF1, 1.06 fold enrichment (6-mer frequency, TF over GST control). Also, the binding signal with ELK4 is 1.07 fold enrichment (6-mer frequency, TF over GST control); with ETV2, 1.11 fold enrichment (6-mer frequency, TF over GST control); in the assay with ELF3, 1.02 fold enrichment (6-mer frequency, TF over GST control); with CRX, 1.11 fold enrichment (6-mer frequency, TF over GST control); with ETV3L, 1.03 fold enrichment (6-mer frequency, TF over GST control); with ETS2, 1.04 fold enrichment (6-mer frequency, TF over GST control). For the same sequence, the binding signal with ETV7 was 1.06 fold enrichment (6-mer frequency, TF over GST control); in the assay with ELF5, 1.02 fold enrichment (6-mer frequency, TF over GST control).

As to TCAGAA, the binding signal in the assay with HSF1 was 1.26 fold enrichment (6-mer frequency, TF over GST control); in the assay with ELF4, 1 fold enrichment (6-mer frequency, TF over GST control); in the assay with CRX, 1.12 fold enrichment (6-mer frequency, TF over GST control).

With GATAAA, the binding signal with SPIB was 1.04 fold enrichment (6-mer frequency, TF over GST control); in the assay with HSF1 it was 1.21 fold enrichment (6-mer frequency, TF over GST control); with ELF4, 1.01 fold enrichment (6-mer frequency, TF over GST control); in the assay with ELK4, 1.02 fold enrichment (6-mer frequency, TF over GST control); with ETV2, 1.12 fold enrichment (6-mer frequency, TF over GST control); with CRX, 1.55 fold enrichment (6-mer frequency, TF over GST control). Moreover, the binding signal with ETV6 is 1 fold enrichment (6-mer frequency, TF over GST control).
